Measured values from the supplement of paper PMC6555819.

Assays:
Assay in all cases: PBM binding z-score (relative to random genomic background probes); higher = stronger binding; sequences stand for … in GC…GCGATTGACAGCGTAGAATGAAGG
[1] = tested on: RARb homodimer (NR concentration 270 nM)
Outline: (§1)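 Custom Agilent 4×180K protein-binding microarrays carried double-stranded probes. Their 34-nt variable regions held direct-repeat seeds, single-nucleotide variants, half-site ablations and random human genomic background sequences. Arrays were incubated 1 h with ligand-free nuclear receptor dimers in PBS pH 7.4, 2% milk, 0.02% Triton X-100, 1 mM DTT, 0.2 mg/mL BSA and 0.4 mg/ml salmon testes DNA. Antibodies against each partner (one per run) detected binding, and scanned fluorescence was regression-normalized. Binding z-scores use random background probes as reference.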

[2] = tested on: RARg:RXRa (NR concentration 270 nM, RXRa partner concentration 90 nM)
Outline: as §1

[3] = tested on: RARg homodimer (NR concentration 270 nM)
Outline: as §1

[4] = tested on: RXRa DBDmut IVT, anti-RXR (DBD mutation: RXRa K156A/R161A, NR concentration 90 nM)
Outline: as §1

[5] = tested on: RXRa homodimer (NR concentration 180 nM)
Outline: as §1

[6] = tested on: THRa:RXRa (NR concentration 90 nM, RXRa partner concentration 90 nM)
Outline: as §1

[7] = tested on: THRa homodimer (NR concentration 90 nM)
Outline: as §1

[8] = tested on: VDR homodimer (NR concentration 270 nM)
Outline: as §1

| Sequence | PBM binding z-score [1] | PBM binding z-score [2] | PBM binding z-score [3] | PBM binding z-score [4] | PBM binding z-score [5] | PBM binding z-score [6] | PBM binding z-score [7] | PBM binding z-score [8] |
| --- | --- | --- | --- | --- | --- | --- | --- | --- |
| TCTTGTCGATCAACAGGAGGTTAAGAAAGATCGA | 0.439 | 0.322 | 0.198 | 0.168 | 0.805 | 0.59 | -0.736 | -0.499 |
| TCTATTAGGTGAAGGGCAACCGACGAGTCCGTTT | 1.59 | 1.07 | 1.35 | 1.57 | 0.977 | 1.42 | 0.828 | 1.67 |
| TCTCGGAGGACACGCAAGGTCAGAGCTCGACATC | 3.96 | 3.16 | 3.84 | 1.23 | 2.01 | 4.25 | 2.64 | 1.06 |
